The results in this text go back to PubChem BioAssay (NCATS).

Records with an inconclusive call do not appear. A number with no mark means an inactive call. Active and inactive are the calls of the source. The call rests on the fitted dose curve; in most records, active means well fitted curve in the direction sought with a large enough effect; inconclusive means small, poorly fitted or top-dose-only effect, or another doubt; inactive means no such curve, though single readings can be large; an effect the other way counts as inactive or inconclusive.

The nature of experiment [1]: Quantitative High-Throughput drug screen in 47 multiple myeloma cell lines against the NCATS MIPE library collection: KMS12BM_JCRB cell viability assay (AID 1918971). Further: nearly all actives have a fitted effect of over 35% in size. Further: potency means the concentration at half of the fitted maximal effect. An outline of the steps:
(§1)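 We plated 500 myeloma cells per well, pinned in MIPE 4.0 compounds, and incubated for 48 hours at 37C. ATP was then quantified with CellTiter-Glo, with DMSO and media-only wells defining 100% and 0%.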

The nature of experiment [2]: Quantitative High-Throughput drug screen in 47 multiple myeloma cell lines against the NCATS MIPE library collection: KMS12PE_JCRB cell viability assay (AID 1918972). Further: nearly all actives have a fitted effect of over 30% in size. Further: potency means the concentration at half of the fitted maximal effect. In a few lines: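 CellTiter-Glo ATP luminescence gave viability after 48 h compound treatment at 37C of 500 multiple myeloma cells per well. Normalisation used DMSO-only wells as 100% and media-only wells as 0% viability; primary qHTS of approved and investigational drugs.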

A short description of experiment [3]: Quantitative High-Throughput drug screen in 47 multiple myeloma cell lines against the NCATS MIPE library collection: KMS26_JCRB cell viability assay (AID 1918975). Further: nearly all actives have a fitted effect of over 45% in size. Further: potency means the concentration at half of the fitted maximal effect. An outline of the steps: as §1
Experiment [4] can be described thus: Quantitative High-Throughput drug screen in 47 multiple myeloma cell lines against the NCATS MIPE library collection: MMM1_PLB cell viability assay (AID 1918976). Further: potency means the concentration at half of the fitted maximal effect; nearly all actives have a fitted effect of over 35% in size. In a few lines: (§2)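 ATP-based CellTiter-Glo luminescence after 48 h drug exposure (37 °C, 5% CO2) of 500 myeloma cells per well. DMSO-only wells set 100% viability, media-only wells 0%; MIPE 4.0 library added by pin tool.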

A short description of experiment [5]: Quantitative High-Throughput drug screen in 47 multiple myeloma cell lines against the NCATS MIPE library collection: MM1R_ATCC cell viability assay (AID 1918981). Further: nearly all actives have a fitted effect of over 35% in size. Further: potency means the concentration at half of the fitted maximal effect. An outline of the steps: as §2
A short description of experiment [6]: Quantitative High-Throughput drug screen in 47 multiple myeloma cell lines against the NCATS MIPE library collection: LP1_DSMZ cell viability assay (AID 1918982). Further: nearly all actives have a fitted effect of over 35% in size. Further: potency means the concentration at half of the fitted maximal effect. An outline of the steps: as §2
Experiment [7] can be described thus: Quantitative High-Throughput drug screen in 47 multiple myeloma cell lines against the NCATS MIPE library collection: KMS28PE_JCRB cell viability assay (AID 1918983). Further: nearly all actives have a fitted effect of over 35% in size. Further: potency means the concentration at half of the fitted maximal effect. In a few lines: as §2
A short description of experiment [8]: Quantitative High-Throughput drug screen in 47 multiple myeloma cell lines against the NCATS MIPE library collection: KMS34_JCRB cell viability assay (AID 1918985). Further: nearly all actives have a fitted effect of over 40% in size. Further: potency means the concentration at half of the fitted maximal effect. In a few lines: as §2
A short description of experiment [9]: Quantitative High-Throughput drug screen in 47 multiple myeloma cell lines against the NCATS MIPE library collection: OCIMY5_PLB cell viability assay (AID 1918988). Further: nearly all actives have a fitted effect of over 65% in size. Further: potency means the concentration at half of the fitted maximal effect. An outline of the steps: as §2
Experiment [10] can be described thus: Quantitative High-Throughput drug screen in 47 multiple myeloma cell lines against the NCATS MIPE library collection: OPM1_PLB cell viability assay (AID 1918989). Further: nearly all actives have a fitted effect of over 40% in size. Further: potency means the concentration at half of the fitted maximal effect. In a few lines:
as §2

Experiment [11] in a line: Quantitative High-Throughput drug screen in 47 multiple myeloma cell lines against the NCATS MIPE library collection: KMS27_JCRB cell viability assay (AID 1918970). Further: nearly all actives have a fitted effect of over 30% in size. Further: potency means the concentration at half of the fitted maximal effect. An outline of the steps: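 KMS27_JCRB myeloma cells, 500 per well, exposed 48 h at 37 C, 5% CO2 to MIPE 4.0 compounds. Viability from ATP by CellTiter-Glo luminescence, normalized to DMSO (100%) and medium-only (0%) wells.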

The nature of experiment [12]: Quantitative High-Throughput drug screen in 47 multiple myeloma cell lines against the NCATS MIPE library collection: OCIMY1_PLB cell viability assay (AID 1918979). Further: nearly all actives have a fitted effect of over 35% in size. Further: potency means the concentration at half of the fitted maximal effect. In a few lines: as §2
Experiment [13] in a line: Quantitative High-Throughput drug screen in 47 multiple myeloma cell lines against the NCATS MIPE library collection: L363_DSMZ cell viability assay (AID 1918984). Further: nearly all actives have a fitted effect of over 40% in size. Further: potency means the concentration at half of the fitted maximal effect. In a few lines: as §2
Experiment [14] can be described thus: Quantitative High-Throughput drug screen in 47 multiple myeloma cell lines against the NCATS MIPE library collection: SKMM1_PLB cell viability assay (AID 1919863). Further: nearly all actives have a fitted effect of over 35% in size. Particulars: SKMM1 myeloma viability, CellTiter-Glo ATP, 48 h; viability: stronger effect = lower value. In a few lines: as §2
The nature of experiment [15]: Quantitative High-Throughput drug screen in 47 multiple myeloma cell lines against the NCATS MIPE library collection: MOLP8_DSMZ cell viability assay (AID 1918977). Further: nearly all actives have a fitted effect of over 45% in size. Further: potency means the concentration at half of the fitted maximal effect. In a few lines: as §2
Experiment [16] can be described thus: Quantitative High-Throughput drug screen in 47 multiple myeloma cell lines against the NCATS MIPE library collection: MM1S_ATCC cell viability assay (AID 1918980). Further: potency means the concentration at half of the fitted maximal effect; nearly all actives have a fitted effect of over 45% in size. In a few lines: as §2
Experiment [17] is described as follows: Quantitative High-Throughput drug screen in 47 multiple myeloma cell lines against the NCATS MIPE library collection: OCIMY7_PLB cell viability assay (AID 1918987). Further: nearly all actives have a fitted effect of over 65% in size. Further: potency means the concentration at half of the fitted maximal effect. An outline of the steps:
as §2

The nature of experiment [18]: Quantitative High-Throughput drug screen in 47 multiple myeloma cell lines against the NCATS MIPE library collection: KMS20_JCRB cell viability assay (AID 1918973). Further: nearly all actives have a fitted effect of over 45% in size. Further: potency means the concentration at half of the fitted maximal effect. An outline of the steps:
(§3)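 Approved and investigational drugs from MIPE 4.0 were added by pin tool to 500 cells per well. After 48 hours at 37C, ATP-based CellTiter-Glo luminescence indicated remaining viability.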

Experiment [19] can be described thus: Quantitative High-Throughput drug screen in 47 multiple myeloma cell lines against the NCATS MIPE library collection: KMS21BM_JCRB cell viability assay (AID 1918974). Further: potency means the concentration at half of the fitted maximal effect. Particulars: ATP luminescence, 48 h; viability: at 45.8 µM (top of the series) unless noted. An outline of the steps: as §3
A short description of experiment [20]: Quantitative High-Throughput drug screen in 47 multiple myeloma cell lines against the NCATS MIPE library collection: NCIH929_DSMZ cell viability assay (AID 1918978). Further: nearly all actives have a fitted effect of over 35% in size. An outline of the steps:
as §2

For `CCCCc1ccc2nc(NC(=O)OC)[nH]c2c1`, the Potency in experiment [1] is 0.0093 µM (active); in experiment [2], 0.0047 µM (active); in [3], 1.48 µM (active); in [4], 3.32 µM (active); in [5], 0.059 µM (active); in [6], 18.7 nM (active). The Potency in [7] is 0.0148 µM (active); in experiment [8], 14.8 nM (active); in [9], 0.0037 µM (active); in experiment [10] it was 0.0209 µM (active).

For `O=C1NC(=O)C(c2ccccc2[N+](=O)[O-])=C1Nc1ccc(O)c(Cl)c1`, the Potency entry in experiment [11], in experiment [12], in experiment [6], in experiment [13] and in experiment [10] was “inactive” each time. In addition, the Potency in [2] is 10.5 µM (active). The viability in [14] is 110%.

Take `C[C@]12CCC(=O)C=C1CC[C@@H]1[C@H]2[C@@H](O)C[C@@]2(C)[C@H]1CC[C@]2(O)C(=O)CO`: the Potency result in [11], in [15], in experiment [12], in [6], in experiment [7] and in experiment [13] was “inactive” each time. Besides, the Potency entry in experiment [9] and in [10] was “inactive” throughout.

As to `COCCCN1CCC(NC(=O)c2cc(Cl)c(N)c3c2OCC3)CC1`, the Potency in [11] is 18.7 µM (active); in [2] it was 16.6 µM (active); in experiment [13], 20.9 µM (active). Besides, the Potency entry in experiment [7] and in experiment [8] was “inactive” in each case.

`CCCc1cc(=O)[nH]c(=S)[nH]1`: the Potency result in [1], in experiment [2], in experiment [3], in experiment [15], in experiment [6] and in experiment [7] was “inactive” throughout. The Potency result in [8], in [17], in experiment [9] and in [10] was “inactive” each time. Also, the Potency in experiment [16] is 2.64 µM (active).

Take `CC(C)c1ccc2oc3nc(N)c(C(=O)O)cc3c(=O)c2c1`: the Potency entry in experiment [11], in [2], in experiment [5] and in experiment [7] was “inactive” each time. In addition, in experiment [17], the Potency was 18.7 µM (active).

For `CN(C)CCCC1(c2ccc(F)cc2)OCc2cc(C#N)ccc21` (stereo not given), the Potency result in [11], in [2], in experiment [3], in [6], in experiment [13] and in experiment [8] was “inactive” throughout. Moreover, in [10], the Potency result was “inactive”. Moreover, the results for the Potency in [16], in [17] and in experiment [9] were 18.7 µM (active), 11.8 µM (active) and 18.7 µM (active), respectively. The viability in [14] is 106%.

As to `COc1cc2c(cc1OC)C1CC(=O)C(CC(C)C)CN1CC2` (stereo not given), the Potency entry in [11], in [18], in [3], in [12], in experiment [5] and in [6] was “inactive” each time. Moreover, the Potency entry in [7] and in experiment [10] was “inactive” throughout. The Potency in experiment [19] and in experiment [4] was 20.9 µM (active) in each case.

Regarding `CCOC(=O)C1=C(O)C(=O)N(Cc2ccccc2)C1`, the Potency result in experiment [1], in [2], in [19], in experiment [15], in experiment [20] and in experiment [12] was “inactive” in each case. Further, the Potency entry in experiment [7] and in experiment [10] was “inactive” in each case. Further, the Potency in [4] is 1.66 µM (active). In addition, in [14], the viability is 107%.

On to `O=Nc1c(-c2c(O)[nH]c3cc(Br)ccc23)[nH]c2ccccc12`, for which the Potency in experiment [1] is 16.6 µM (active); in [2], 1.18 µM (active); in experiment [18], 5.9 µM (active); in [3] it was 18.7 µM (active); in [4], 20.9 µM (active); in experiment [15] it was 16.6 µM (active). In addition, the Potency was 26.4 µM (active) in [12]; 11.8 µM (active) in [16]; 16.6 µM (active) in experiment [5]; 23.5 µM (active) in [7]; 4.69 µM (active) in experiment [13]; 3320 nM (active) in [8]. Further, the figures for the Potency in experiment [17], in experiment [9] and in experiment [10] were 1.87 µM (active), 7.43 µM (active) and 5.26 µM (active), respectively.

Consider `CCC(C)(Oc1ccc(C2(c3ccc(OC(C)(CC)C(=O)O)cc3)CCCCC2)cc1)C(=O)O` (stereo not given), for which the Potency entry in experiment [11], in experiment [2], in experiment [15], in experiment [20], in experiment [12] and in [5] was “inactive” in each case. Also, the Potency entry in experiment [6], in experiment [13], in [9] and in experiment [10] was “inactive” in each case.

As for `Oc1ccc(-c2nc(-c3ccc(F)cc3)c(-c3ccncc3)[nH]2)cc1`, the Potency result in experiment [11] was “inactive”. In addition, the Potency in experiment [16] was 16.6 µM (active); in experiment [17] it was 9.35 µM (active); in experiment [9], 16.6 µM (active); in [10], 20.9 µM (active).

In the case of `Cc1c(C(=O)NN2CCCCC2)nn(-c2ccc(Cl)cc2Cl)c1-c1ccc(Cl)cc1`, the Potency was 23.5 µM (active) in [1], 14.8 µM (active) in experiment [2], 20.9 µM (active) in experiment [4] and 16.6 µM (active) in experiment [17]. Moreover, in experiment [8], the Potency result was “inactive”.

`Cc1nccn1CC1CCc2c(c3ccccc3n2C)C1=O` (stereo not given): the Potency entry in experiment [11] and in experiment [5] was “inactive” throughout. Besides, the Potency in experiment [16] was 26.4 µM (active); in [7] it was 20.9 µM (active); in experiment [10] it was 18.7 µM (active).

For `C=C(c1ccc(C(=O)O)cc1)c1cc2c(cc1C)C(C)(C)CCC2(C)C`, the Potency in experiment [11] is 0.0418 µM (active). Further, the Potency result in experiment [2], in [15], in experiment [12], in [5], in experiment [6] and in [7] was “inactive” in each case. Further, in experiment [8], the Potency entry was “inactive”.

As for `CNC[C@@H](O)[C@@H](O)[C@H](O)[C@H](O)CO`, the Potency entry in [11], in [3], in experiment [15], in experiment [20], in experiment [6] and in experiment [7] was “inactive” throughout. In addition, the Potency result in experiment [8] and in experiment [10] was “inactive” in each case.

As for `COc1cc(OC)c(C(=O)CCCN2CCCC2)c(OC)c1`, in experiment [19], the Potency was 18.7 µM (active).

Consider `CCN(CCO)CCCC(C)Nc1ccnc2cc(Cl)ccc12` (stereo not given), for which the Potency entry in experiment [19] is “inactive”.
